The record followed here is PubChem BioAssay.

As usually defined, the inhibition is the drop in the measured response relative to a control, in per cent.

The source made the active and inactive calls.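 The calls were made as follows, unless noted: active = NADPH fluorescence slope more negative than the mean of all samples by about 3 SD, 99.7% confidence; inactive = the rest.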

A short description of assay [1]: inhibitors of TNFa-induced NFkB p65 translocation, primary screen, imaging, HUVEC, MLSMR starter and 10KST1 sets (AID 438;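 active = inhibition above 20% together with a positive visual image hit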;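 also: compound added about 3h40 before a 20 min TNFalpha stimulation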;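 as to inhibition: signal is the nuclear over cytoplasmic p65 intensity ratio per well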). Particulars: HUVEC TNFa-induced p65 nuclear translocation; cell count: measured here: nuclei count (cytotoxicity indicator), at 2.08 µM; inhibition: at 2 µM, stronger effect = higher value, 0% TNFa-plus-vehicle, 100% no-TNFa wells.
Assay [2] is described as follows: reduction of polyQ htt aggregates in cells – imaging, exon1htt(103Q)mCFP cells, high-content imaging, primary screen (AID 483;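 active = visual image review flags a hit and inhibition of aggregation exceeds 20%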;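 also: compound exposure lasted 3 days before fixation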;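 as to nuclei count: percent of the per-plate median nuclei count of sample wells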). As to conditions: exon1htt(103Q)mCFP cell line, aggregate imaging, at 2 µM; inhibition of aggregation: stronger effect = higher value; nuclei count: measured here: cell count, toxicity.
Assay [3] can be described thus: endothelial E-selectin expression blockers – imaging, HUVEC, immunofluorescence, MLSMR starter and 10KST1 sets, primary screen (AID 487;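 active = visually confirmed hit in the image check and inhibition above 20%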;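 as to inhibition: signal is fraction of cell area covered by stained E-selectin grains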;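 as to nuclei count: 100% = median nuclei count of all wells on the same plate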). Particulars: HUVEC TNFalpha-induced E-selectin immunofluorescence imaging, at 2 µM; inhibition: stronger effect = higher value; nuclei count: measured here: cell number, toxicity.
Assay [4] has as its target Voltage-gated potassium channel subunit beta-2 (Rattus norvegicus) (UniProt P62483). Put plainly: inhibitors of rat Kvbeta2 reductase activity – biochemical, NADPH fluorescence, primary screen (AID 622;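 active = fluorescence slope higher than the sample average by over 3 SD, cut at about -0.22 in these data, passing the limit was not always enough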;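 also: slope of raw intensity against log time taken from 70 to 1610 s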). Particulars: recombinant KvBeta, 4-cyanobenzaldehyde reduction, at 10 µM, stronger effect = higher value.
Assay [5] shares this target. In words: enhancers of rat Kvbeta2 NADPH turnover – biochemical, NADPH fluorescence, primary screen (AID 623).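 Also: fluorescence intensity change per second fitted from 20 to 320 s.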 Particulars: Recombinant KvBeta, NADPH fluorescence decrease slope, 10 min; at 10 µM; stronger effect = lower value.
The target of assay [6] is Alpha-2C adrenergic receptor (Homo sapiens) (UniProt P18825). In words: compounds altering alpha2C-coupled GIRK flux – cell-based, HEK293 alpha2C/GIRK1/2, thallium flux, primary screen (AID 624;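 active = fluorescence slope after compound addition differing from the mean of all screened samples at 99.7% confidence, in either direction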;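 also: slope of fluorescence ratio to pre-addition baseline per second over 15 to 24 s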). As to conditions: thallium flux BTC fluorescence, at 10 µM, actives lie on both sides.
Chain of Alpha-2C adrenergic receptor (Homo sapiens) (P18825 whole entry, looked up): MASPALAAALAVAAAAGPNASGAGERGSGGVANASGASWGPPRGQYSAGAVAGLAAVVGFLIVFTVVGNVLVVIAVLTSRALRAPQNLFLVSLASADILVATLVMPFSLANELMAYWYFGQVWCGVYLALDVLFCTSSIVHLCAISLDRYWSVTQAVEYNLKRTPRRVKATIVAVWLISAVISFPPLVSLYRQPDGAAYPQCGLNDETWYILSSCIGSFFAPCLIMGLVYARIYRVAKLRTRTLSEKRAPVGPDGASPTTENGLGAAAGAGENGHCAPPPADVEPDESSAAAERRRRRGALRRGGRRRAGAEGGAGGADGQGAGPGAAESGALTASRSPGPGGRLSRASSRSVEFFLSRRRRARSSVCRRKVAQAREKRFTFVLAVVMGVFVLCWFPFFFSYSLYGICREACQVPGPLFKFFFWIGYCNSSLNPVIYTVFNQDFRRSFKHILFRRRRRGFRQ
Assay [7] in a line: blockers of RIG-like receptor reporter activation – cell-based, Sendai virus stimulus, luciferase, 10K MLSCN set, TLR/RLR signaling modifier project, primary screen (AID 602276;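 active = inhibition at or above 50% at 10 µM; inactive = inhibition below 50%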;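 also: firefly luciferase from ISG56 promoter only with Renilla not read in this screen; 0% = Sendai virus plus DMSO and 100% = medium plus DMSO without virus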). As to conditions: HEK293 RL24 IRF3 luciferase reporter, at 10 µM, stronger effect = higher value.
Assay [8] is described as follows: TLR3 IRF3 reporter activation blockers – cell-based, poly I:C stimulus, luciferase, 10K MLSCN set, primary screen (AID 602277;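 active = inhibition of the reporter signal at or above 50%; inactive = inhibition below 50%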). Particulars: HEK293-TLR3 RL24 IRF3 luciferase reporter, at 10 µM, stronger effect = higher value. A general note: Reporter assays use an easily measured gene product as a stand-in for the process of interest.

Chain of Voltage-gated potassium channel subunit beta-2 (Rattus norvegicus) (P62483 whole entry, looked up): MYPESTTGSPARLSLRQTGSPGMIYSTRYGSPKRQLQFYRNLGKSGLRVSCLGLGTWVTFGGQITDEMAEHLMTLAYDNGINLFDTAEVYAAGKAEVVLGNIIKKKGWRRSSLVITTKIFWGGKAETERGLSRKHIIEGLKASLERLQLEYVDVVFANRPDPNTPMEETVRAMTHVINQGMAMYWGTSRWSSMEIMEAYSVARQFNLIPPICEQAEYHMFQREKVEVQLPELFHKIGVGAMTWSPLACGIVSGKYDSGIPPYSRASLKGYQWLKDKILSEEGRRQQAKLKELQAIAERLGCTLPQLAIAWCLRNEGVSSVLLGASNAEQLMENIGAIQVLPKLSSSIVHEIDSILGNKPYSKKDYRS

Consider `Cc1[nH]nc2c1C(c1ccc(F)cc1)C1=C(CC(C)(C)CC1=O)N2` (stereo not drawn), for which, in assay [1], the cell count amounted to 561. For the same compound, the inhibition in assay [1] was -30.6% (inactive); in assay [3], -52.8% (inactive); in assay [7] it was 10.5% (inactive); in assay [8], 32.3% (inactive). In assay [2], the inhibition of aggregation is 4.4% (inactive). The nuclei count in assay [2] is 98.7%; in assay [3], 102%. Further, the fluorescence slope in assay [4] is -0.451 (inactive). Also, in assay [5], the NADPH fluorescence slope is -8.1e-06 (inactive). Besides, the slope in assay [6] was 0.00591 (inactive).

Consider `CCn1c(C(=O)N2CCC(C(=O)N3CCN(c4ccccn4)CC3)CC2)cc2sccc21`, for which the cell count in assay [1] worked out at 663. In addition, the inhibition in assay [1] was -12.8% (inactive); in assay [3], -79.6% (inactive); in assay [7], -5.71% (inactive); in assay [8] it was -29% (inactive). The inhibition of aggregation in assay [2] is 27.4% (inactive). The nuclei count was 105% in assay [2] and 121% in assay [3]. Besides, in assay [4], the fluorescence slope was -0.578 (inactive). The NADPH fluorescence slope in assay [5] was -4.7e-05 (inactive). Besides, the slope in assay [6] was 0.00642 (inactive).

Regarding `N#CCCN1CCN(S(=O)(=O)c2ccc(S(=O)(=O)NC3CCCC3)cc2)CC1`, the cell count in assay [1] came to 689. In addition, the inhibition in assay [1] was -10% (inactive); in assay [3], -2.1% (inactive); in assay [7], -1.55% (inactive); in assay [8], 28.4% (inactive). Also, the inhibition of aggregation in assay [2] is -6.8% (inactive). The nuclei count in assay [2] and in assay [3] was 126% in each case. In addition, the fluorescence slope in assay [4] was -0.624 (inactive). Also, the NADPH fluorescence slope in assay [5] is -3.6e-05 (inactive). For the same compound, the slope in assay [6] is 0.00706 (inactive).

With `CCCCNC(=O)OCCNC(=O)NC`, in assay [1], the cell count came out at 314. In addition, the inhibition in assay [1] was 2.9% (inactive); in assay [3], -62.2% (inactive); in assay [7], 7.22% (inactive); in assay [8] it was 2.44% (inactive). The inhibition of aggregation in assay [2] is -7.8% (inactive). In addition, the nuclei count in assay [2] is 100%; in assay [3], 107%. In addition, the fluorescence slope in assay [4] is -0.317 (inactive). Moreover, the NADPH fluorescence slope in assay [5] was -2.2e-05 (inactive). Besides, the slope in assay [6] is 0.00519 (inactive).

As to `c1ccc(-c2cc(N3CCCCC3)ncn2)cc1`, the cell count in assay [1] stood at 327. Also, the inhibition was 0.7% (inactive) in assay [1], -109% (inactive) in assay [3], -37.6% (inactive) in assay [7] and -113% (inactive) in assay [8]. For the same compound, the inhibition of aggregation in assay [2] is -3.9% (inactive). Moreover, the results for the nuclei count in assay [2] and in assay [3] were 101% and 112%, respectively. For the same compound, the fluorescence slope in assay [4] was -0.485 (inactive). Further, the NADPH fluorescence slope in assay [5] is -4.6e-05 (inactive). Besides, the slope in assay [6] was 0.00423 (inactive).

For `CC(=O)Nc1cc2c(nc1C)nc(C)n2Cc1ccc(Br)cc1`, the cell count in assay [1] is 419. For the same compound, the inhibition is -1.6% (inactive) in assay [1], -83.5% (inactive) in assay [3], 15% (inactive) in assay [7] and -9.25% (inactive) in assay [8]. In addition, the inhibition of aggregation in assay [2] is 7.8% (inactive). Moreover, the nuclei count is 92% in assay [2] and 118% in assay [3]. Moreover, the fluorescence slope in assay [4] was -0.526 (inactive). Moreover, the NADPH fluorescence slope in assay [5] is -0.000178 (inactive). In addition, in assay [6], the slope is 0.00402 (inactive).

With `CSc1ccccc1NC(=O)c1cnc2n(c1=O)CCS2`, the cell count in assay [1] came to 695. In addition, the inhibition is -9.6% (inactive) in assay [1], -2.6% (inactive) in assay [3], 5.22% (inactive) in assay [7] and -12.4% (inactive) in assay [8]. The inhibition of aggregation in assay [2] is -2.5% (inactive). For the same compound, the nuclei count in assay [2] is 111%; in assay [3] it was 112%. Moreover, the fluorescence slope in assay [4] is -0.401 (inactive). In addition, the NADPH fluorescence slope in assay [5] was 1e-05 (inactive). Moreover, the slope in assay [6] was 0.00535 (inactive).

With `N#Cc1ccc(-c2csc(NC(=O)C3CC3)n2)cc1`, the cell count in assay [1] came to 718. In addition, the inhibition in assay [1] is -9.6% (inactive); in assay [3], -25.2% (inactive); in assay [7], -27.3% (inactive); in assay [8], -86% (inactive). The inhibition of aggregation in assay [2] is 33.4% (inactive). The nuclei count in assay [2] was determined as 93.9%; in assay [3], 116%. In addition, in assay [4], the fluorescence slope is -0.502 (inactive). Also, the NADPH fluorescence slope in assay [5] was -1.9e-05 (inactive). Moreover, in assay [6], the slope is 0.00647 (inactive).

Turning to `COC(=O)c1[nH]c(C)c(/C(O)=C2\C(=O)C(=O)N(CCN3CCOCC3)C2c2cccs2)c1C` (stereo not drawn), the cell count in assay [1] worked out at 450. For the same compound, the inhibition in assay [1] is -4.8% (inactive); in assay [3], -53.2% (inactive); in assay [7], 15.2% (inactive); in assay [8] it was 11.2% (inactive). Moreover, the inhibition of aggregation in assay [2] is 2.2% (inactive). Moreover, the nuclei count stood at 96.3% in assay [2] and 126% in assay [3]. For the same compound, in assay [4], the fluorescence slope was -0.254 (inactive). Also, the NADPH fluorescence slope in assay [5] is -2.8e-05 (inactive). The slope in assay [6] was 0.00576 (inactive).

Take `O=C(c1ccc2c(c1)OCO2)N1CCCN(C(=O)c2ccc3c(c2)OCO3)CC1`: in assay [1], the cell count was 522. The inhibition was 5% (inactive) in assay [1], -123% (inactive) in assay [3], 15.7% (inactive) in assay [7] and 28.5% (inactive) in assay [8]. In assay [2], the inhibition of aggregation was -1.1% (inactive). The nuclei count in assay [2] came out at 103%; in assay [3], 106%. Further, the fluorescence slope in assay [4] is -0.417 (inactive). Also, the NADPH fluorescence slope in assay [5] is -0.0001 (inactive). The slope in assay [6] is 0.0056 (inactive).

`COc1cc(NC(=O)c2cc(CC(C)C)on2)c(OC)cc1Cl`: the cell count in assay [1] amounted to 558. Also, the inhibition in assay [1] is -6% (inactive); in assay [3], -15.3% (inactive); in assay [7], 10.7% (inactive); in assay [8], 46.6% (inactive). In addition, the inhibition of aggregation in assay [2] is 13.1% (inactive). For the same compound, the nuclei count in assay [2] amounted to 95.8%; in assay [3], 106%. The fluorescence slope in assay [4] is -0.575 (inactive). The NADPH fluorescence slope in assay [5] was 5.1e-07 (inactive). The slope in assay [6] is 0.00662 (inactive).

In the case of `CC(C)COC(=O)NCC12C=CC(O1)C1C(=O)N(c3ccc(Cl)cc3)C(=O)C12` (stereo not drawn), the cell count in assay [1] was found to be 280. For the same compound, the inhibition in assay [1] is -0.5% (inactive); in assay [3], 5.7% (inactive); in assay [7] it was -5.72% (inactive); in assay [8], 0.93% (inactive). Also, the inhibition of aggregation in assay [2] was -14.3% (inactive). The nuclei count in assay [2] worked out at 104%; in assay [3] it was 119%. Also, in assay [4], the fluorescence slope is -0.447 (inactive). Moreover, the NADPH fluorescence slope in assay [5] is -0.000376 (inactive). Also, the slope in assay [6] was 0.005 (inactive).

Consider `CCOCCCNC(=O)CN1CCN(Cc2ccccc2C)C1=O`, for which the cell count in assay [1] turned out to be 600. Also, the inhibition in assay [1] was -4.4% (inactive); in assay [3], -42% (inactive); in assay [7] it was -1.33% (inactive); in assay [8], 19.7% (inactive). Also, the inhibition of aggregation in assay [2] is -25.9% (inactive). For the same compound, the nuclei count was 108% in assay [2] and 117% in assay [3]. The fluorescence slope in assay [4] is -0.574 (inactive). Further, the NADPH fluorescence slope in assay [5] was -5.1e-05 (inactive). For the same compound, the slope in assay [6] is 0.00699 (inactive).
